hDAT+cocaine = changed hDAT dopamine uptake under cocaine IC80, either direction, primary screen, cocaine antagonist project, cell-based, LLC-PK1 hDAT, [14C]-dopamine uptake, MLSMR; LLC-PK1 hDAT cells, [14C]-dopamine uptake with cocaine IC80; actives deviate in either direction; B-score at 10 µM; actives 1.3% (n = 110,000);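 active = Z score or B-score, a plate-position-corrected score, falls beyond the plate's 99.7% confidence bounds, in either direction; inactive = both scores lie inside the 99.7% bounds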;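 also: scored against the spread of the other compound wells on the same plate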
CYP2C9 activ = human CYP2C9 activators, primary screen, biochemical, luminescence | recombinant CYP2C9, luciferin-H conversion; hits give high values; factor 1 = untreated enzyme, 0 = blocked | activation factor at 5 µM | actives 1.4% (n = 96,000);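 active = activation factor of 2 or more for CYP2C9 at a 5 µM dose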;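 also: 0 = sulfaphenazole-blocked wells and 1 = vehicle-only wells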
Target sequence (P11712 whole entry, looked up): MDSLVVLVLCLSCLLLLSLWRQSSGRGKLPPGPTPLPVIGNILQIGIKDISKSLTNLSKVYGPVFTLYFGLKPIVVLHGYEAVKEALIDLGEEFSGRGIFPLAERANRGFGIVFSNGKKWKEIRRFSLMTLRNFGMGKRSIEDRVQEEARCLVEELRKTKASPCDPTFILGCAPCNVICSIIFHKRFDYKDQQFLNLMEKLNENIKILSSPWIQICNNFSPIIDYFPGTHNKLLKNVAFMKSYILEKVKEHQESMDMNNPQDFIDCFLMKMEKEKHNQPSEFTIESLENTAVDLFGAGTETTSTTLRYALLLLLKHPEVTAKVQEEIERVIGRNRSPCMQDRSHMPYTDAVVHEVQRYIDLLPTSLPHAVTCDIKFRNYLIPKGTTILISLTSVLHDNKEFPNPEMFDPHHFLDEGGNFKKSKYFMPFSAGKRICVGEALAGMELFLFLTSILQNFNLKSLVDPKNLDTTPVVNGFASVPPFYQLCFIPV
CYP2C19 inh = blockers of cytochrome P450 2C19 activity – biochemical, luminescence, ADME assay, primary screen; CYP2C19 Supersomes, luciferin-H EGE luminescence, 30 min; inhibition, % at 5 µM; actives 21% (n = 96,000); AID 778, 2007;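 active = CYP2C19 inhibition above a set limit at 5 µM in the primary screen, cut at about 50% in these data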;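 also: plate controls were negative control wells for no effect and 2.5 mM tranylcypromine positive control for full effect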
CYP2C19 activ = human CYP2C19 activators, primary screen, biochemical, luminescence | recombinant CYP2C19, luciferin-H EGE luminescence; hits give high values; 0 = fully inhibited enzyme, 1 = untreated enzyme | activation factor at 5 µM | 96,000 tested, under 10 active | Cytochrome P450 2C19 (Homo sapiens), P33261 | AID 1025, 2008;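 active = activation factor of at least 2 at 5 µM in the primary screen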;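 also: 0 = wells with 2.5 mM tranylcypromine and 1 = vehicle-only wells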
CYP2C9 inhib = blockers of cytochrome P450 2C9 activity – biochemical, luminescence, ADME assay, primary screen; CYP2C9 Supersomes, luciferin-H conversion; inhibition, % at 5 µM; actives 20% (n = 96,000); AID 777, 2007;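 active = blocking of liver enzyme CYP2C9 beyond about 50% at 5 µM, limit read from the data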
D1 mod = D1 CRE-luciferase signal change, two-sided – cell-based, HEK293 D1, dopamine EC30, D1 allosteric modulator project, primary screen; actives 5.9% (n = 58,000); D(1A) dopamine receptor (Homo sapiens), P21728; dopamine EC30 potentiation; actives deviate in either direction; B-score at 10 µM;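 active = luminescence count or its row- and column-corrected plate score outside the 99.7% band of the plate's sample wells, on either side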
Active calls of the source: *; · = no result shown. An excerpt weighted towards active compounds, which were near 28% of everything screened.

SMILES	hDAT+cocaine	CYP2C9 activ	CYP2C19 inh	CYP2C19 activ	CYP2C9 inhib	D1 mod
CN(C(=O)c1cc2sccc2n1C)C1CCCCC1	-0.64	0.8	74*	0.3	21	-1.7
O=S(=O)(c1ccccc1)n1ccc2ccccc21	1.3	2.4*	36	0.6	-138	-0.011
CS(=O)(=O)Nc1ccccc1C(=O)c1ccccc1	-0.055	1.2	61*	0.4	-19	0.035
Cc1ccc2c(c1)N(C(=O)NC1CCCCC1)C(C)(C)CC2C (stereo not drawn)	-0.96	0.7	72*	0.3	33	·
CC(=O)Nc1ccc(S(=O)(=O)N2CCSC2c2ccc(Cl)cc2)cc1 (stereo not drawn)	-0.1	1.2	8	0.9	-19	-0.87
CCOC(=O)c1sc(NC(=O)c2ccc(S(=O)(=O)N(C)C)cc2)nc1C	-0.45	1.2	2	1	-15	·
CC(C)Oc1ccc(C(=O)N2CCCc3ccccc32)cc1	1.2	0.6	97*	0	38	-0.13
Cc1ccc2nc(C)cc(C(=O)OCC(=O)c3ccc(Cl)c([N+](=O)[O-])c3)c2c1	·	0.7	15	0.9	26	·
CC(C)NC(=O)CSc1nnc(-c2ccc(C(C)(C)C)cc2)n1C	0.23	·	·	·	·	-0.045
Cn1cnnc1SC1CCCCC1NS(=O)(=O)c1ccc(Cl)cc1 (stereo not drawn)	-0.79	·	·	·	·	·
O=C1c2ccccc2C(Nc2ccc(S(=O)(=O)N3CCOCC3)cc2)N1c1ccccn1 (stereo not drawn)	-0.57	0.2	34	0.7	77*	·
O=C(CSc1nnc(-c2ccco2)n1-c1ccccc1)NCc1ccc2c(c1)OCO2	-0.39	0.6	47	0.5	40	·
COc1cc(C(C[N+](=O)[O-])c2c(C)[nH]c3ccccc23)cc(OC)c1OC (stereo not drawn)	0.018	0.3	98*	0	72*	·
COC(=O)c1c(C(=O)OC)c2ccncn2c1Cl	-0.09	0.2	81*	0.2	80*	·
Cc1ccc(NC(=O)c2cc(S(=O)(=O)N3CCCCC3)cs2)cc1	-0.0065	0.3	19	0.8	68*	·
CCCC(CCC)C(=O)NNc1cc(=O)c2c(=O)n(C)c(=O)n(C)c2[nH]1	·	0.8	-1	1	16	·
C=C(C)C(=O)Nc1cccc(C2=NOC3(C2)C[C@@H](C(N)=O)N(C(=O)c2cc([N+](=O)[O-])cc([N+](=O)[O-])c2C)C3)c1 (stereo partly drawn)	0.27	·	·	·	·	·
O=S(=O)(c1ccc(Br)cc1)N1CCN(c2ccc3nnc(-c4ccccc4)n3n2)CC1	-0.8	0.2	60*	0.4	80*	·
CCNC(=S)NNC(=O)c1cccnc1	-0.43	·	·	·	·	·
CC(CN(C)Cc1ccccc1)OC(=O)c1ccc2c(c1)OCCO2 (stereo not drawn)	-0.53	0.7	30	0.7	30	-0.039
CCOc1ccccc1NC(=O)C(=O)NCC1CCCN1CC (stereo not drawn)	-0.081	1	-1	1	1	·
COc1ccc2c(c1)c(C(=O)CN1CCN(C(=O)c3ccco3)CC1)c(C)n2C	-0.45	1	57*	0.4	3	0.38
CC1=C(C#N)C(C(F)(F)F)(C(F)(F)F)N=C(c2ccco2)N1	-2.3	0.3	82*	0.2	75*	0.23
CCN(CC)S(=O)(=O)c1ccc2c(c1)C(=NO)c1cc(S(=O)(=O)N(CC)CC)ccc1-2	0.93	·	·	·	·	·
CCOc1ccc2nc3sc(C(=O)N4CCN(C)CC4)c(N)c3cc2c1	0.85	0.9	-6	1.1	9	-0.22
SMILES	hDAT+cocaine	CYP2C9 activ	CYP2C19 inh	CYP2C19 activ	CYP2C9 inhib	D1 mod
COC(=O)c1sccc1-n1cccc1C(=O)NCc1ccccc1	-0.051	1	47	0.5	4	·
COC(=O)Nc1ccc(S(=O)(=O)Nc2cccc3ccccc23)cc1	0.21	·	·	·	·	·
COC(=O)C1=C(COc2ccc(F)cc2)NC(=O)NC1c1ccc(C)cc1C (stereo not drawn)	0.044	1	2	1	-2	·
Cc1ccc(CNC(=O)c2ccc(CN3CCOCC3)cc2)cc1	-0.61	1	-15	1.1	1	0.52
CC1Oc2cc3oc4c(O)c(O)ccc4c(=O)c3c(O)c2C1(C)C (stereo not drawn)	2	·	·	·	·	·
Cn1c(SCC(=O)NCc2ccc3c(c2)OCO3)nnc1-c1cccs1	0.0086	0.4	0	1	65*	-0.07
O=C(CCNS(=O)(=O)c1ccc(Br)cc1)NCc1ccc2c(c1)OCO2	-1.5	1.1	22	0.8	-6	0.052
COc1ccccc1N1CCN(CC(O)COc2cccc3ccccc23)CC1 (stereo not drawn)	1.2	·	·	·	·	-1.7
CC(C)CCn1c(SCC(=O)c2ccccc2)nc2c1c(=O)[nH]c(=O)n2C	0.56	0.3	19	0.8	73*	1.4
CCOC(=O)/C=C(\C)Nc1cc(C)nn1-c1ccccc1	-0.047	1.1	3	1	-10	-4.8*
O=C(Nc1ccc(Cl)cn1)c1ccc(-c2ccc(Cl)c(Cl)c2)o1	0.027	·	·	·	·	·
Clc1ccccc1OCCn1ccnc1	-0.023	0.3	66*	0.3	74*	0.049
COc1cc(C)c(CNc2cc(C)cc(C)c2)cc1C	1.3	0.9	29	0.7	7	·
CC1CN(c2nc3c(c(=O)[nH]c(=O)n3C)n2Cc2ccccc2F)CC(C)O1 (stereo not drawn)	0.1	0.8	1	1	19	·
COc1ccc(/C=C2\CCCC(C(=O)C(F)(F)F)=C2O)cc1	-1.9	0.2	-14	1.1	82*	·
CCn1nc(C)cc1Nc1ccccc1	-0.076	0.8	1	1	16	·
CCOc1ccc(C(=O)NCc2ccco2)cc1	0.78	1	66*	0.3	-1	·
Cc1ccc(-c2cc(C(F)(F)F)n3ncc(C(=O)NCc4ccco4)c3n2)cc1	-0.39	0.5	32	0.7	54*	0.29
COC(=O)CCC(=O)OC1(C)C(=O)C=C2C=C(C3CC3)OC=C2C1=O (stereo not drawn)	-0.74	·	·	·	·	·
O=S(=O)(NC1CC1)c1ccc(S(=O)(=O)N2CCCC(c3nc(-c4cccnc4)no3)C2)cc1 (stereo not drawn)	1.4	0.4	70*	0.3	59*	-0.58
O=C(c1cc(-c2ccc3c(c2)OCO3)on1)N1CCN(c2ccccc2)CC1	-2.4	0.5	10	0.9	50*	0.97
O=C(CSc1nc2ccccc2c(=O)n1NC(=O)Cc1ccccc1)NCc1ccccc1Cl	0.92	0.1	90*	0.1	94*	·
COc1ccccc1-c1nc(C#N)c(N2CCN(C(c3ccccc3)c3ccccc3)CC2)o1	1.8	0.8	14	0.9	22	-1.3
CCCN1C2=C(C(=O)CC(C)(C)C2)C(c2ccc(F)cc2)C2=C1c1ccccc1C2=O (stereo not drawn)	·	0.3	-14	1.1	75*	·
Cc1cc(C)c(C)c(OCCCn2ccnc2)c1	-0.2	0	100*	0	95*	·
Cc1cccc(C)c1NC(=O)CSc1nc(-c2ccco2)cc(C(F)(F)F)n1	-0.77	·	·	·	·	·
Cn1nnnc1SCC(=O)Nc1ccccc1N1CCCCC1	-0.14	·	·	·	·	·
COCCN(C(=O)CCCC(=O)Nc1ccccn1)C(C(=O)NC1CCCCC1)c1ccc(C)cc1 (stereo not drawn)	0.36	0.4	64*	0.4	56*	0.017
